Results filed as inconclusive are left out. Active and inactive are the calls of the source. The call rests on the fitted dose curve; in most records, active means well fitted activation curve with a large enough effect; inconclusive means small, poorly fitted or top-dose-only effect; inactive means no such curve, though single readings can be large or run the other way.
The compounds below were run against Relaxin receptor 1 (Homo sapiens) (UniProt Q9HBX9) (assay: qHTS Assay for Agonists of the Relaxin Receptor RXFP1: THP1 Hit Validation). Conditions: THP1-RXFP1 cells, cAMP TR-FRET, 30 min; series mostly up to 115 µM.
How it was run: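 EC50s come from Hill-equation fits of data normalized between buffer (basal) and 29 nM porcine relaxin (100%). cAMP was measured by competitive TR-FRET in lysates of RXFP1-transfected THP1 cells after 30 min compound exposure, with Ro 20174 present.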
Further: nearly all actives have a fitted effect of over 60% in size.
Potency means the concentration at half of the fitted maximal effect.

Sequence of Relaxin receptor 1 (Homo sapiens) (Q9HBX9 whole entry, looked up): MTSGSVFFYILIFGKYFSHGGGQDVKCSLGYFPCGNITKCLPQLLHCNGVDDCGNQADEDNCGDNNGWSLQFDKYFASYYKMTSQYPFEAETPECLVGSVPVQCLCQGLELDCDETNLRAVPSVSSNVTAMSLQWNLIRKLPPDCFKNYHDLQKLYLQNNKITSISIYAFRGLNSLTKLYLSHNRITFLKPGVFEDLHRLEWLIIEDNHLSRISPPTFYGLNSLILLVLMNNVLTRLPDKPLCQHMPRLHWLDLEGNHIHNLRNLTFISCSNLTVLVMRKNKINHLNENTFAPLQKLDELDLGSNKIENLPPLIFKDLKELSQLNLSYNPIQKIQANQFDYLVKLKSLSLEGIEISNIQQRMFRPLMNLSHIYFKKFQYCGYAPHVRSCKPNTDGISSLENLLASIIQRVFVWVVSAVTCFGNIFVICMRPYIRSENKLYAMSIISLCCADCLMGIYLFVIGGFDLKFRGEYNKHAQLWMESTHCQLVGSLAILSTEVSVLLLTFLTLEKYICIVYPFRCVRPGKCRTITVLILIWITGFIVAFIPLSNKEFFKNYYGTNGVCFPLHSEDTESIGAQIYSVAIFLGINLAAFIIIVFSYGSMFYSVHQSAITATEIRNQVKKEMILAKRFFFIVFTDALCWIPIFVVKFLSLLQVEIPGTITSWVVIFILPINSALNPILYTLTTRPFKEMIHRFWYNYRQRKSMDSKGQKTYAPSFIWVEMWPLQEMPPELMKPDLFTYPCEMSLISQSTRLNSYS

**Q.** For `CCS(=O)(=O)Nc1cccc(-c2ccc3nnc(-c4cccnc4)n3n2)c1`, which Potency is on record?
**A.** Its Potency is 27.5 µM (active).

**Q.** For `Cc1ccccc1NC(=O)c1ccccc1NC(=O)c1ccco1`, which Potency is on record?
**A.** The Potency was “inactive”.

**Q.** For `COc1ccc(Cl)cc1-c1n[nH]c(=S)o1`, which Potency is on record?
**A.** Its Potency is 6.15 µM (active).

**Q.** `Nc1ncnc2c1ncn2C1OC(CO)C(O)C1O` (configuration not stated) was tested. Which Potency did it give?
**A.** The Potency was “inactive”.

**Q.** `CC(C(=O)OCC(=O)N(C)C1(C#N)CCCCC1)N1C(=O)c2ccccc2C1=O` (configuration not stated) was tested. Which Potency did it give?
**A.** The Potency was 15.4 µM (active).

**Q.** With `CC(C)C(=O)Nc1ccc(Nc2ccccc2)cc1` as the compound, how does the Potency read?
**A.** Its Potency is “inactive”.

**Q.** How did the Potency turn out when `Cc1ccc(-n2nnc3c(=O)n(CC(=O)NCC4CCCO4)cnc32)cc1` (configuration not stated) was run?
**A.** The Potency was 15.5 µM (active).

**Q.** How did the Potency turn out when `O=S(=O)(c1cccc(-c2cn3cccnc3n2)c1)N1CCOCC1` was run?
**A.** Its Potency is 13.8 µM (active).

**Q.** `COc1ccc(CN2C(=O)c3cccnc3C2=O)cc1S(=O)(=O)NC1CCCCC1C` (configuration not stated) was tested. Which Potency did it give?
**A.** The Potency was 27.5 µM (active).

**Q.** Which Potency does the source give for `COC(=O)Cn1cnc2c(C#N)c3n(c2c1=O)CCCCC3` here?
**A.** Its Potency is 8.7 µM (active).

**Q.** Which Potency does the source give for `CCN(CC)S(=O)(=O)c1cccc(N=Nc2c(O)c3ccccc3oc2=O)c1` here?
**A.** The Potency was 9.77 µM (active).

**Q.** For `CCc1cc2cc3c(cc2nc1SCC(=O)Nc1nccs1)OCO3`, which Potency is on record?
**A.** The Potency was 21.8 µM (active).

**Q.** With `CC1(C)Cc2c(sc3c2c2ncnn2c2nnc(SCC(=O)NCc4ccco4)n32)CO1` as the compound, how does the Potency read?
**A.** The Potency was 5.49 µM (active).

**Q.** For `COc1ccc(/C=C2/SC(=O)N(CC(=O)Nc3cc(C)on3)C2=O)cc1OC`, which Potency is on record?
**A.** Its Potency is “inactive”.

**Q.** `Cc1cccc(C(=O)Nc2ccccc2C(=O)NCc2ccco2)c1` was tested. Which Potency did it give?
**A.** Its Potency is “inactive”.

**Q.** Which Potency does the source give for `COc1ccc(S(=O)(=O)N2CCOCC2)cc1NC(=O)CSc1nnc2ccccn12` here?
**A.** The Potency was 6.9 µM (active).

**Q.** `CN(C)c1ccc2nc3c(=O)[nH]c(=O)nc-3n(CC(O)C(O)C(O)CO)c2c1` (configuration not stated) was tested. Which Potency did it give?
**A.** The Potency was “inactive”.
